# From PubChem BioAssay (Tox21)
# Values without a mark were called inactive. Records with an inconclusive call do not appear. Where a call stands in place of a potency, no number is given. Activity calls are given as the source filed them. Unless noted, the call rests on the fitted dose curve; in most records, active means well fitted curve in the direction sought with a large enough effect in the repeat runs; inconclusive means weak or mixed curves; inactive means no such curve, though single readings can be large; an effect the other way counts as inactive or inconclusive.
# How the values were obtained:
# [1] = qHTS assay to identify small molecule agonists of the hypoxia (HIF-1) signaling pathway (AID 1224846; active means well fitted activation curve with a large enough effect in the signal ratio in the repeat runs, not every such curve was filed as active; the % refers to the signal ratio)
# How it was run: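 Compounds added to ME-180 cells carrying hypoxia-response-element beta-lactamase reporter (0.5% dialyzed FBS, 5 h preplating), 17 h at 37C; agonist activity detected by CCF4-AM B/G FRET read-out.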
# [2] = qHTS assay to identify small molecule agonists of H2AX - cell viability counter screen (AID 1224847; calls by dose curve; further: nearly all actives have a fitted effect of over 30% in size; further: potency means the concentration at half of the fitted maximal effect;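 on activity change, negative = cytotoxicity: wild-type CHO-K1 cells; top concentration of the series differs between compounds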)
# How it was run: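 CHO-K1 wt, 1000 cells/well, o/n 37C; cpds 15 conc, 3 h 37C, 0.76% DMSO; CellTiter-Glo, 30 min RT, luminescence.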
# [3] = qHTS RealTime-Glo MT Cell Viability Assay in HEK293 cells - 32 hour (AID 1224868); further: nearly all actives have a fitted effect of over 50% in size; further: potency means the concentration at half of the fitted maximal effect
# How it was run: (§1)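 Reads taken at 0, 8, 16, 24, 32 and 40 h from the same wells. HEK293 cells (600/well) carried RealTime-Glo reagents from seeding, with compound added after a 5 h settle at 37 C.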
# [4] = A CellTox Green Cytotoxicity Assay to monitor cytotoxicity in HEK293 cells - 0 hour (AID 1224869); further: nearly all actives have a fitted effect of over 50% in size
# How it was run: (§2)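 Fluorescence from a DNA-binding dye excluded by viable cells was measured repeatedly in the same HEK293 wells (600 cells/well) during continuous compound exposure at 37 C. Each assay gives one read point: 0, 8, 16, 24, 32 or 40 h.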
# [5] = qHTS RealTime-Glo MT Cell Viability Assay in HepG2 cells - 40 hour (AID 1224870); further: nearly all actives have a fitted effect of over 50% in size; further: potency means the concentration at half of the fitted maximal effect
# How it was run: (§3)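 HepG2 cells mixed with RealTime-Glo MT reagents (NanoLuc plus cell-permeant prosubstrate) were seeded at 600 cells/well, incubated 5 h at 37 C/5% CO2, then pinned with compounds in DMSO; nonlytic luminescence tracked viability during 40 h treatment.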
# [6] = A CellTox Green Cytotoxicity Assay to monitor cytotoxicity in HEK293 cells - 40 hour (AID 1224871); further: nearly all actives have a fitted effect of over 45% in size; further: potency means the concentration at half of the fitted maximal effect
# How it was run: as §2
# [7] = qHTS RealTime-Glo MT Cell Viability Assay in HEK293 cells - 16 hour (AID 1224872); further: nearly all actives have a fitted effect of over 50% in size; further: potency means the concentration at half of the fitted maximal effect; on activity change, negative = cytotoxicity: top concentration of the series differs between compounds
# How it was run: as §1
# [8] = qHTS RealTime-Glo MT Cell Viability Assay in HepG2 cells - 8 hour (AID 1224873); further: nearly all actives have a fitted effect of over 55% in size; further: potency means the concentration at half of the fitted maximal effect
# How it was run: as §3
# [9] = qHTS RealTime-Glo MT Cell Viability Assay in HEK293 cells - 40 hour (AID 1224874); settings: RealTime-Glo luminescence; max response: active compounds read low; further: nearly all actives have a fitted effect of over 50% in size; further: potency means the concentration at half of the fitted maximal effect
# How it was run: (§4)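 Luminescence, which tracks viable cell number through reduction of the prosubstrate to a NanoLuc substrate, was read over continuous 37 C culture. Cells (600/well) were premixed with reagent and rested 5 h before 23 nL of compound in DMSO was pinned.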
# [10] = A CellTox Green Cytotoxicity Assay to monitor cytotoxicity in HEK293 cells - 24 hour (AID 1224875); further: nearly all actives have a fitted effect of over 45% in size; further: potency means the concentration at half of the fitted maximal effect
# How it was run: as §2
# [11] = A CellTox Green Cytotoxicity Assay to monitor cytotoxicity in HepG2 cells - 16 hour (AID 1224876); further: nearly all actives have a fitted effect of over 45% in size; further: potency means the concentration at half of the fitted maximal effect
# How it was run: (§5)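 Real-time cytotoxicity: fluorescence of a cell-impermeant cyanine dye binding DNA of dead HepG2 cells, measured repeatedly (0–40 h) during compound exposure at 37 C. Cells seeded 600/well with reagent, dosed after 5 h.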
# [12] = qHTS RealTime-Glo MT Cell Viability Assay in HepG2 cells - 32 hour (AID 1224877); further: nearly all actives have a fitted effect of over 55% in size; further: potency means the concentration at half of the fitted maximal effect
# How it was run: (§6)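 HepG2 suspension premixed with RealTime-Glo reagents is plated at 600 cells per well and left 5 h at 37 C/5% CO2. Compounds in DMSO then go in, and bioluminescence reflecting viable cell number is recorded over 40 h.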
# [13] = A CellTox Green Cytotoxicity Assay to monitor cytotoxicity in HepG2 cells - 24 hour (AID 1224878); further: nearly all actives have a fitted effect of over 45% in size; further: potency means the concentration at half of the fitted maximal effect
# How it was run: as §5
# [14] = A CellTox Green Cytotoxicity Assay to monitor cytotoxicity in HepG2 cells - 40 hour (AID 1224879); further: nearly all actives have a fitted effect of over 40% in size; further: potency means the concentration at half of the fitted maximal effect
# How it was run: as §5
# [15] = qHTS RealTime-Glo MT Cell Viability Assay in HEK293 cells - 0 hour (AID 1224880)
# How it was run: as §4
# [16] = A CellTox Green Cytotoxicity Assay to monitor cytotoxicity in HEK293 cells - 32 hour (AID 1224881); further: nearly all actives have a fitted effect of over 40% in size; further: potency means the concentration at half of the fitted maximal effect
# How it was run: as §2
# [17] = A CellTox Green Cytotoxicity Assay to monitor cytotoxicity in HepG2 cells - 0 hour (AID 1224882); further: nearly all actives have a fitted effect of over 35% in size
# How it was run: as §5
# [18] = qHTS RealTime-Glo MT Cell Viability Assay in HepG2 cells - 24 hour (AID 1224867); further: nearly all actives have a fitted effect of over 50% in size; further: potency means the concentration at half of the fitted maximal effect
# How it was run: as §6
# [19] = qHTS assay to identify small molecule antagonists of the estrogen related receptor (ERR) signaling pathway from Tox21 library (AID 1224848)
# How it was run: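 First, 2,000 ERR cells per well were plated and held 6 h at 37 C/5% CO2. Next, compounds in DMSO were pinned in and left 18 h at 37 C. Finally, ONE-Glo was added and luminescence read after 30 min at room temperature.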
# [20] = qHTS assay to identify small molecule agonists of the estrogen related receptor (ERR) signaling pathway from Tox21 library (AID 1224849; calls by dose curve; further: nearly all actives have a fitted effect of over 15% in size); settings: ERR reporter cell line, ONE-Glo luciferase, 18 h; at 92.4 µM (top of the series) unless noted
# How it was run: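 Luminescent agonist read-out (One-Glo, 30-minute room-temperature incubation) following 18-hour compound treatment at 37 C of the ERR cell line, which had been plated 6 hours before dosing.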
structure (smiles),measurement,setting,value
NC(=O)CCl,outcome,[1],inactive
same,Potency,[2],inactive
same,Potency,[3],inactive
same,Potency,[4],inactive
same,Potency,[5],inactive
same,Potency,[6],inactive
same,Potency,[7],inactive
same,Potency,[8],inactive
same,max response,[9],11.6%
same,Potency,[10],inactive
same,Potency,[11],inactive
same,Potency,[12],inactive
same,Potency,[13],inactive
same,Potency,[14],inactive
same,Potency,[15],inactive
same,Potency,[16],inactive
same,Potency,[17],inactive
COc1ccc(OC)c(C=O)c1,outcome,[1],inactive
same,Potency,[2],inactive
same,Potency,[18],inactive
same,Potency,[4],inactive
same,Potency,[5],inactive
same,Potency,[6],inactive
same,Potency,[8],inactive
same,Potency,[10],inactive
same,Potency,[11],inactive
same,Potency,[12],inactive
same,Potency,[13],inactive
same,Potency,[14],inactive
same,Potency,[16],inactive
same,Potency,[17],inactive
CC(=[OH+])/C=C(/C)[O-].CC(=[OH+])/C=C(\C)[O-].CC(=[OH+])/C=C(\C)[O-].[Al],outcome,[1],inactive
same,Potency,[2],inactive
same,Potency,[3],inactive
same,Potency,[4],inactive
same,Potency,[5],inactive
same,Potency,[6],inactive
same,Potency,[7],inactive
same,Potency,[8],inactive
same,Potency,[10],inactive
same,Potency,[11],inactive
same,Potency,[12],inactive
same,Potency,[13],inactive
same,Potency,[14],inactive
same,Potency,[15],inactive
same,Potency,[16],inactive
same,Potency,[17],inactive
SCc1ccco1,outcome,[1],inactive
same,Potency,[2],inactive
same,Potency,[18],inactive
same,Potency,[3],inactive
same,Potency,[4],inactive
same,Potency,[5],inactive
same,Potency,[6],inactive
same,Potency,[7],inactive
same,max response,[9],-11.9%
same,Potency,[10],inactive
same,Potency,[11],inactive
same,Potency,[12],inactive
same,Potency,[13],inactive
same,Potency,[14],inactive
same,Potency,[15],inactive
same,Potency,[16],inactive
same,Potency,[17],inactive
CCCCCCCCCBr,outcome,[1],inactive
same,Potency,[2],inactive
same,Potency,[18],inactive
same,Potency,[3],inactive
same,Potency,[5],inactive
same,Potency,[6],inactive
same,Potency,[7],inactive
same,Potency,[8],inactive
same,max response,[9],-6.03%
same,Potency,[11],inactive
same,Potency,[12],inactive
same,Potency,[13],inactive
same,Potency,[14],inactive
same,Potency,[15],inactive
same,Potency,[16],inactive
CCCCCCCCCCCCCN1CC(C)OC(C)C1 (stereo not given),outcome,[1],inactive
same,Potency,[2],inactive
same,Potency,[18],inactive
same,Potency,[3],inactive
same,Potency,[4],inactive
same,Potency,[5],inactive
same,Potency,[7],inactive
same,Potency,[8],inactive
same,max response,[9],-1.65%
same,Potency,[11],inactive
same,Potency,[12],inactive
same,Potency,[13],inactive
same,Potency,[14],inactive
same,Potency,[15],inactive
same,Potency,[16],inactive
same,Potency,[17],inactive
CC(C)(C)OO,outcome,[1],inactive
same,Potency,[2],inactive
same,Potency,[3],inactive
same,Potency,[4],inactive
same,Potency,[5],inactive
same,Potency,[7],inactive
same,Potency,[8],inactive
same,Potency,[11],inactive
same,Potency,[13],inactive
same,Potency,[14],inactive
same,Potency,[15],inactive
same,Potency,[16],inactive
same,Potency,[17],inactive
N#Cc1ccc(O)cc1,outcome,[1],inactive
same,Potency,[2],inactive
same,Potency,[18],inactive
same,Potency,[3],inactive
same,Potency,[4],inactive
same,Potency,[5],inactive
same,Potency,[6],inactive
same,Potency,[7],inactive
same,Potency,[8],inactive
same,Potency,[11],inactive
same,Potency,[13],inactive
same,Potency,[14],inactive
same,Potency,[15],inactive
same,Potency,[16],inactive
same,Potency,[17],inactive
O=[N+]([O-])c1cc(Cl)ccc1Cl,outcome,[1],inactive
same,Potency,[2],inactive
same,Potency,[18],inactive
same,Potency,[3],inactive
same,Potency,[4],inactive
same,Potency,[5],inactive
same,Potency,[7],inactive
same,Potency,[8],inactive
same,max response,[9],-0.799%
same,Potency,[10],inactive
same,Potency,[11],inactive
same,Potency,[12],inactive
same,Potency,[13],inactive
same,Potency,[14],inactive
same,Potency,[15],inactive
same,Potency,[17],inactive
ClCc1ccc(Cl)cc1Cl,outcome,[1],inactive
same,Potency,[2],inactive
same,Potency,[4],inactive
same,Potency,[5],inactive
same,Potency,[7],inactive
same,Potency,[11],inactive
same,Potency,[12],inactive
same,Potency,[13],inactive
same,Potency,[14],inactive
same,Potency,[15],inactive
same,Potency,[17],inactive
OC(Cc1ccccc1Cl)(Cn1cncn1)C1(Cl)CC1 (stereo not given),outcome,[1],inactive
same,Potency,[19],48.6 µM (active)
same,"activity change, positive = activation",[20],-38.2%
same,Potency,[18],inactive
same,Potency,[3],49 µM (active)
same,Potency,[4],inactive
same,Potency,[5],inactive
same,Potency,[8],inactive
same,Potency,[9],49 µM (active)
same,Potency,[10],inactive
same,Potency,[11],inactive
same,Potency,[12],inactive
same,Potency,[13],inactive
same,Potency,[14],inactive
same,Potency,[15],inactive
same,Potency,[17],inactive
Oc1ccc2ccc3cccc4ccc1c2c34,outcome,[1],inactive
same,Potency,[3],15.5 µM (active)
same,Potency,[4],inactive
same,Potency,[7],15.5 µM (active)
same,Potency,[8],43.6 µM (active)
same,Potency,[9],13.8 µM (active)
same,Potency,[14],54.9 µM (active)
same,Potency,[17],inactive
CC1(C)CN=C(NN=C(/C=C/c2ccc(C(F)(F)F)cc2)/C=C/c2ccc(C(F)(F)F)cc2)NC1,Potency,[2],25.3 µM (active)
same,Potency,[19],13.7 µM (active)
same,"activity change, positive = activation",[20],-76.2%
same,Potency,[18],17.4 µM (active)
same,Potency,[3],38.9 µM (active)
same,Potency,[4],inactive
same,Potency,[5],15.5 µM (active)
same,Potency,[6],49 µM (active)
same,Potency,[7],49 µM (active)
same,Potency,[8],24.5 µM (active)
same,Potency,[9],38.9 µM (active)
same,Potency,[11],24.5 µM (active)
same,Potency,[12],17.4 µM (active)
same,Potency,[13],19.5 µM (active)
same,Potency,[14],15.5 µM (active)
same,Potency,[15],inactive
same,Potency,[16],54.9 µM (active)
same,Potency,[17],inactive
[Cl][Sn]([c]1ccccc1)([c]1ccccc1)[c]1ccccc1,Potency,[2],1.52 µM (active)
same,Potency,[19],0.58 µM (active)
same,"activity change, positive = activation",[20],-65.5% [at 19 µM]
same,Potency,[18],2.61 µM (active)
same,Potency,[3],0.262 µM (active)
same,cytotoxicity,[4],-13.5% [at 15.8 µM]
same,Potency,[5],2.61 µM (active)
same,Potency,[6],1.65 µM (active)
same,Potency,[7],0.293 µM (active)
same,Potency,[8],7.37 µM (active)
same,Potency,[9],0.233 µM (active)
same,Potency,[10],1.85 µM (active)
same,Potency,[11],3.29 µM (active)
same,Potency,[12],2.61 µM (active)
same,Potency,[13],2.61 µM (active)
same,Potency,[14],2.61 µM (active)
same,"activity change, negative = cytotoxicity",[15],1.26% [at 15.8 µM]
same,Potency,[16],1.65 µM (active)
CCCCN(CCCC)C(=S)[S-].CCCCN(CCCC)C(=S)[S-].[Zn+2],Potency,[2],80 µM (active)
same,Potency,[19],12.2 µM (active)
same,"activity change, positive = activation",[20],-74.5%
same,Potency,[18],34.7 µM (active)
same,Potency,[3],11 µM (active)
same,Potency,[4],inactive
same,Potency,[5],24.5 µM (active)
same,Potency,[6],15.5 µM (active)
same,Potency,[7],12.3 µM (active)
same,Potency,[8],21.9 µM (active)
same,Potency,[9],11 µM (active)
same,Potency,[10],21.9 µM (active)
same,Potency,[11],48.9 µM (active)
same,Potency,[13],34.7 µM (active)
same,Potency,[14],24.5 µM (active)
same,Potency,[15],inactive
same,Potency,[16],19.5 µM (active)
same,Potency,[17],inactive
COP(=O)(OC)SCn1c(=O)oc2cc(Cl)cnc21,outcome,[1],inactive
same,"activity change, positive = activation",[20],-27.7%
same,Potency,[18],inactive
same,Potency,[5],inactive
same,Potency,[8],inactive
same,Potency,[10],inactive
same,Potency,[11],inactive
same,Potency,[12],inactive
same,Potency,[13],inactive
same,Potency,[14],49 µM (active)
same,Potency,[15],inactive
same,Potency,[16],inactive
